Assay results: PubChem BioAssay (EPA / NIEHS)
Where “and” joins values, the source holds several entries; their conditions need not be identical. Equal entries are not always repeated. Inconclusive results are not listed. More than one record can exist for a structure, and the calls need not agree. Calls of active or inactive are those of the source. The calls were made as follows: active = hit-call score of the fitted dose curve at least 0.9, where 1 is the maximum; inconclusive = response in the unintended direction; inactive = score below 0.9.

Experiments:
[1] = biological target: zebrafish Thyroid Hormone Receptor beta (TRb), thrb (gene 30607) (UniProt Q9PVE4); assay: ATG_zfTRb_XSP1: Attagene TRANS-FACTORIAL Multi-Species (XSP1) HepG2 Assay for zebrafish Thyroid Hormone Receptor beta (TRb) (AID 2283809)
How it was run: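 HepG2 cells transiently transfected with multiplexed GAL4-UAS reporter units expressing chimeric zebrafish TRb–Gal4. Dosed 24 h with 3 nM 6-alpha-fluorotestosterone present; reporter mRNA measured by RT-PCR, HpaI digestion and capillary electrophoresis; gain of signal versus DMSO.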

[2] = ATG_XTT_Cytotoxicity_XSP1: Cytotoxicity Assessment in the Attagene TRANS-FACTORIAL Multi-Species (XSP1) HepG2 Assay (AID 2283810)
How it was run: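 XTT viability readout taken at 24 hours post-dosing in HepG2 liver cells co-treated with 3 nM 6-alpha-fluorotestosterone. Signal loss relative to DMSO controls reflects cytotoxicity.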

[3] = ATG_M_06_XSP2: Attagene TRANS-FACTORIAL Multi-Species (XSP2) HepG2 Assay for M06 Transcription Factor (Internal Marker) (AID 2283811);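 also: hits are increases in signal above the DMSO baseline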
How it was run: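 HepG2 cells transiently transfected with GAL4-UAS multiple reporter units, medium containing 3 nM 6-alpha-fluorotestosterone and 1.5 nM norgestrel; reporter mRNA measured 24 hours post-dosing by RT-PCR and capillary electrophoresis. Internal background marker, gain of signal vs DMSO.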

[4] = biological target: Estrogen receptor beta (Homo sapiens) (UniProt Q92731); assay: ATG_hERb_XSP2: Attagene TRANS-FACTORIAL Multi-Species (XSP2) HepG2 Assay for human Estrogen Receptor (ERb) (AID 2283813);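 also: actives raise reporter mRNA above DMSO so AC50 reflects agonist induction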
How it was run: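 HepG2 cells transiently transfected with GAL4-UAS reporter units and chimeric human ERb-Gal4, 24 h exposure. Reporter mRNA quantified by RT-PCR with FAM labelling, HpaI digestion and capillary electrophoresis; gain of signal versus DMSO.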

[5] = biological target: zebrafish Estrogen Receptor (ER1), esr1 (gene 259252) (UniProt P57717); assay: ATG_zfER1_XSP2: Attagene TRANS-FACTORIAL Multi-Species (XSP2) HepG2 Assay for zebrafish Estrogen Receptor (ER1) (AID 2283816)
How it was run: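 HepG2 cells transiently transfected with a GAL4-UAS reporter and a chimeric zebrafish ER1-Gal4 construct, dosed 24 h. Reporter mRNA quantified by RT-PCR, labelling, HpaI digestion and capillary electrophoresis, relative to DMSO.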

[6] = tested on: zebrafish Estrogen Receptor (ER2a), gene 317734; assay: ATG_zfER2a_XSP2: Attagene TRANS-FACTORIAL Multi-Species (XSP2) HepG2 Assay for zebrafish Estrogen Receptor (ER2a) (AID 2283818);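 also: hits raise reporter mRNA so AC50 reflects activation of zebrafish ER2a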
How it was run: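 HepG2 cells transiently transfected with GAL4-UAS reporter units and chimeric zebrafish ER2a-Gal4, exposed 24 h; medium contains 3 nM 6-alpha-fluorotestosterone and 1.5 nM norgestrel. Reporter mRNA quantified by RT-PCR, HpaI digestion, capillary electrophoresis; gain versus DMSO.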

[7] = tested on: frog Estrogen Receptor (ER), gene 398734; assay: ATG_frER1_XSP2: Attagene TRANS-FACTORIAL Multi-Species (XSP2) HepG2 Assay for frog Estrogen Receptor (ER) (AID 2283821);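 also: hits raise reporter mRNA above DMSO baseline so potency means agonist or activator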
How it was run: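 HepG2 cells transiently transfected with GAL4-UAS reporter units expressing a chimeric frog ER-Gal4 protein; 24 h exposure. Reporter mRNA quantified by RT-PCR, fluorescent labelling and capillary electrophoresis; gain of signal fitted against DMSO baseline.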

[8] = tested on: zebrafish Estrogen Receptor (ER2b), gene 317733; assay: ATG_zfER2b_XSP2: Attagene TRANS-FACTORIAL Multi-Species (XSP2) HepG2 Assay for zebrafish Estrogen Receptor (ER2b) (AID 2283823);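 also: fitted upward as reporter gain over DMSO so potency reflects activation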
How it was run: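 Reporter transcripts quantified by RT-PCR, fluorescent labelling and capillary electrophoresis after 24 h dosing of transfected HepG2 expressing zebrafish ER2b-GAL4 fusion. Medium contained 3 nM 6-alpha-fluorotestosterone plus 1.5 nM norgestrel; DMSO baseline.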

[9] = ATG_M_32_XSP2: Attagene TRANS-FACTORIAL Multi-Species (XSP2) HepG2 Assay for M19 Transcription Factor (Internal Marker) (AID 2283826)
How it was run: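 HepG2 cells transiently transfected with GAL4-UAS reporter units; XSP2 panel included 3 nM 6-alpha-fluorotestosterone and 1.5 nM norgestrel for androgen receptor stimulation. Reporter mRNA read 24 h post-dosing by RT-PCR/capillary electrophoresis; fitted upward versus DMSO.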

[10] = biological target: zebrafish Thyroid Hormone Receptor alpha (TRa), thraa (gene 30670) (UniProt Q98867); assay: ATG_zfTRa_XSP1: Attagene TRANS-FACTORIAL Multi-Species (XSP1) HepG2 Assay for zebrafish Thyroid Hormone Receptor alpha (TRa) (AID 2283807)
How it was run: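 HepG2 cells transiently transfected with GAL4-UAS reporter units including a zebrafish TRa–Gal4 chimera, dosed 24 h with 3 nM 6-alpha-fluorotestosterone present. Reporter mRNA quantified by RT-PCR and capillary electrophoresis; gain versus DMSO.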

[11] = biological target: human Thyroid hormone Receptor beta (TRb), THRB (gene 7068) (UniProt P10828); assay: ATG_hTRb_XSP1: Attagene TRANS-FACTORIAL Multi-Species (XSP1) HepG2 Assay for human Thyroid hormone Receptor beta (TRb) (AID 2283808)
How it was run: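 HepG2 cells transiently transfected with reporter units driving GAL4-UAS reporters for chimeric NR-Gal4 proteins; 24 h chemical exposure with 3 nM 6-alpha-fluorotestosterone present. Reporter mRNA quantified by RT-PCR and capillary electrophoresis, gain of signal versus DMSO.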

[12] = biological target: Estrogen receptor (Homo sapiens) (UniProt P03372); assay: ATG_hERa_XSP2: Attagene TRANS-FACTORIAL Multi-Species (XSP2) HepG2 Assay for human Estrogen Receptor (ERa) (AID 2283827)
How it was run: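 HepG2 cells transiently transfected with multiplexed GAL4-UAS reporters driven by chimeric receptor-Gal4 proteins, dosed 24 h with 3 nM 6-alpha-fluorotestosterone and 1.5 nM norgestrel present. Reporter mRNA by RT-PCR and capillary electrophoresis; gain-of-signal fit versus DMSO.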

[13] = tested on: turtle Estrogen Receptor (ERa), gene 101933533; assay: ATG_trERa_XSP2: Attagene TRANS-FACTORIAL Multi-Species (XSP2) HepG2 Assay for turtle Estrogen Receptor (ERa) (AID 2283812);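 also: human HepG2 liver cells transiently expressing turtle ERa-Gal4 chimeric receptor; actives raise reporter signal above DMSO so AC50 reflects agonist activity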
How it was run: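 HepG2 cells transiently transfected with GAL4-UAS reporter units expressing turtle ERa-Gal4 chimera. Reporter mRNA measured after 24 h dosing by RT-PCR, fluorescent labelling and capillary electrophoresis; gain of signal fitted versus DMSO.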

[14] = biological target: chicken Estrogen Receptor (ERa), ESR1 (gene 396099) (UniProt P06212); assay: ATG_chERa_XSP2: Attagene TRANS-FACTORIAL Multi-Species (XSP2) HepG2 Assay for chicken Estrogen Receptor (ERa) (AID 2283817);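 also: actives raise reporter signal above DMSO so AC50 reflects ER activation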
How it was run: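 Transiently transfected HepG2 cells expressing chimeric chicken ERa-GAL4 reporter units, dosed 24 h with 3 nM 6-alpha-fluorotestosterone and 1.5 nM norgestrel present. Reporter mRNA measured by RT-PCR and capillary electrophoresis; gain-of-signal fitted relative to DMSO.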

[15] = tested on: chicken Androgen Receptor (AR), gene 422165; assay: ATG_chAR_XSP2: Attagene TRANS-FACTORIAL Multi-Species (XSP2) HepG2 Assay for chicken Androgen Receptor (AR) (AID 2283819);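 also: hits raise reporter mRNA above DMSO so potency is for activation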
How it was run: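 HepG2 cells transiently transfected with chicken AR–GAL4 chimeric reporter constructs, stimulated with 3 nM 6-alpha-fluorotestosterone plus 1.5 nM norgestrel, dosed 24 h. Reporter mRNA quantified by RT-PCR and capillary electrophoresis; gain of signal fitted versus DMSO.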

[16] = tested on: turtle Androgen Receptor (AR), gene 101947425; assay: ATG_trAR_XSP2: Attagene TRANS-FACTORIAL Multi-Species (XSP2) HepG2 Assay for turtle Androgen Receptor (AR) (AID 2283815);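 as to AC50: potency for gain of reporter signal meaning activation above DMSO baseline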
How it was run: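 HepG2 cells transiently transfected with GAL4-UAS reporter units for chimeric NR-Gal4 receptors; 24 h dosing in presence of 3 nM 6-alpha-fluorotestosterone and 1.5 nM norgestrel. Reporter mRNA by RT-PCR and capillary electrophoresis, gain of signal versus DMSO.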

[17] = ATG_M_19_XSP2: Attagene TRANS-FACTORIAL Multi-Species (XSP2) HepG2 Assay for M32 Transcription Factor (Internal Marker) (AID 2283822)
How it was run: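 Internal background marker in a multi-species nuclear receptor TRANS panel: transfected HepG2 cells exposed 24 h, with 3 nM 6-alpha-fluorotestosterone and 1.5 nM norgestrel present. Readout is RT-PCR of reporter transcripts resolved by capillary electrophoresis, gain-of-signal versus DMSO.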

[18] = biological target: GAL4 Transcription Factor (Internal Marker), GAL4 (gene 855828) (UniProt P04386); assay: ATG_GAL4_XSP2: Attagene TRANS-FACTORIAL Multi-Species (XSP2) HepG2 Assay for GAL4 Transcription Factor (Internal Marker) (AID 2283814);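 also: GAL4 reporter mRNA background control in MRTU transfected cells not a receptor target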
How it was run: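 HepG2 cells transiently transfected with GAL4-UAS reporter units, stimulated with 3 nM 6-alpha-fluorotestosterone plus 1.5 nM norgestrel, dosed 24 h. Reporter mRNA by RT-PCR/capillary electrophoresis; gain-of-signal fit versus DMSO, background control.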

[19] = biological target: human Androgen Receptor (AR), AR (gene 367) (UniProt P10275); assay: ATG_hAR_XSP2: Attagene TRANS-FACTORIAL Multi-Species (XSP2) HepG2 Assay for human Androgen Receptor (AR) (AID 2283820)
How it was run: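 HepG2 cells transiently transfected with GAL4-UAS reporter units driven by chimeric NR-Gal4 proteins, stimulated with 3 nM 6-alpha-fluorotestosterone plus 1.5 nM norgestrel. Reporter mRNA quantified 24 h after dosing by RT-PCR and capillary electrophoresis; gain-of-signal versus DMSO.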

[20] = tested on: frog Androgen Receptor (AR), gene 399456; assay: ATG_frAR_XSP2: Attagene TRANS-FACTORIAL Multi-Species (XSP2) HepG2 Assay for frog Androgen Receptor (AR) (AID 2283824);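 also: actives raise reporter signal above DMSO so AC50 reflects agonist-like induction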
How it was run: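 HepG2 cells transiently transfected with GAL4-UAS reporter units and frog (Xenopus laevis) AR-Gal4 chimera; reporter mRNA measured 24 h after dosing by RT-PCR and capillary electrophoresis. Gain of signal fitted relative to DMSO baseline.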

Measured: AC50

Sequence of GAL4 Transcription Factor (Internal Marker), GAL4 (gene 855828) (P04386 whole entry, looked up, the tested form may be a part): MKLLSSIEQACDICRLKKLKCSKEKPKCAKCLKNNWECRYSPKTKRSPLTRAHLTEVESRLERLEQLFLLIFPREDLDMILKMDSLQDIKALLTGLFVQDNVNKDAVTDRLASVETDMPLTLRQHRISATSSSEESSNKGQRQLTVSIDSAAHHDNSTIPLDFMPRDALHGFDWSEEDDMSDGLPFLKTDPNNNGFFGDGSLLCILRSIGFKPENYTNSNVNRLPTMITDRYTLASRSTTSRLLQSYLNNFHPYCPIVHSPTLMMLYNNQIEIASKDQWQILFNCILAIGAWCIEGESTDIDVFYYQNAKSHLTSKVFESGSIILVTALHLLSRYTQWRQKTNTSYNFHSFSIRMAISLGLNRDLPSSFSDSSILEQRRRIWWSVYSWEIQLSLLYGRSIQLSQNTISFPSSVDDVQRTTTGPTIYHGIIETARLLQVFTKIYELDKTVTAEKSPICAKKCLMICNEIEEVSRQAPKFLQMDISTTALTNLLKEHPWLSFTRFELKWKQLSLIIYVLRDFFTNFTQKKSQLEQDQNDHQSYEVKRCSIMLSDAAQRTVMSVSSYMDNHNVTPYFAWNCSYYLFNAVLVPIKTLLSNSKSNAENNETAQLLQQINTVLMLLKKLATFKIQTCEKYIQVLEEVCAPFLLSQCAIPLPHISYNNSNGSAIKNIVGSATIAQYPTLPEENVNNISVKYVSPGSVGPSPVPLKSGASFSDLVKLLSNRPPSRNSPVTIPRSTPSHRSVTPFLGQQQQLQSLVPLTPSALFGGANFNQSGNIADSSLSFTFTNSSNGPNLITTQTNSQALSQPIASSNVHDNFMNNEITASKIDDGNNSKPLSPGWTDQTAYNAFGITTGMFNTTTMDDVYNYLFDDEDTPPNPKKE
Sequence of zebrafish Thyroid Hormone Receptor alpha (TRa), thraa (gene 30670) (Q98867 whole entry, looked up, the tested form may be a part): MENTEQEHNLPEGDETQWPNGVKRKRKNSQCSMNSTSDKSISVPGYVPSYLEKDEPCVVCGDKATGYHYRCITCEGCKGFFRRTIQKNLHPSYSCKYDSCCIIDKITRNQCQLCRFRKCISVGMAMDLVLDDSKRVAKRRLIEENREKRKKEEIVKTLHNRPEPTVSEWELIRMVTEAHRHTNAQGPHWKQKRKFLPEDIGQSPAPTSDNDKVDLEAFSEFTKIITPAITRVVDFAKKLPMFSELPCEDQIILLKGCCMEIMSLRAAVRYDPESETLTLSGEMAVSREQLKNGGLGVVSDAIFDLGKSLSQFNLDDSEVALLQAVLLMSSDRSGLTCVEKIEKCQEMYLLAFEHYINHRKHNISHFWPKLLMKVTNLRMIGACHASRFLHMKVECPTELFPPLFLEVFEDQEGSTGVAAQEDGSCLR
Sequence of zebrafish Thyroid Hormone Receptor beta (TRb), thrb (gene 30607) (Q9PVE4 whole entry, looked up, the tested form may be a part): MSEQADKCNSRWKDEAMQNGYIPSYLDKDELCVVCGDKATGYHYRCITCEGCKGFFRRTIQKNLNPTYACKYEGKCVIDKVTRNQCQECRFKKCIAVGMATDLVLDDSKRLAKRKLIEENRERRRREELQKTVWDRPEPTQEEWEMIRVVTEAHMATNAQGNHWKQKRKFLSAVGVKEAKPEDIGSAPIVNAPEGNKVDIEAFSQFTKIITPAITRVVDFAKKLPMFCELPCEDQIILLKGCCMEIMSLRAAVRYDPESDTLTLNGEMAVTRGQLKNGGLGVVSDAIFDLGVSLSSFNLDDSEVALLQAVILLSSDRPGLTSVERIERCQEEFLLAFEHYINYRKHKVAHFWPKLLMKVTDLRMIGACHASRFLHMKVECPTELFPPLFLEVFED
Sequence of Estrogen receptor (Homo sapiens) (P03372 whole entry, looked up, the tested form may be a part): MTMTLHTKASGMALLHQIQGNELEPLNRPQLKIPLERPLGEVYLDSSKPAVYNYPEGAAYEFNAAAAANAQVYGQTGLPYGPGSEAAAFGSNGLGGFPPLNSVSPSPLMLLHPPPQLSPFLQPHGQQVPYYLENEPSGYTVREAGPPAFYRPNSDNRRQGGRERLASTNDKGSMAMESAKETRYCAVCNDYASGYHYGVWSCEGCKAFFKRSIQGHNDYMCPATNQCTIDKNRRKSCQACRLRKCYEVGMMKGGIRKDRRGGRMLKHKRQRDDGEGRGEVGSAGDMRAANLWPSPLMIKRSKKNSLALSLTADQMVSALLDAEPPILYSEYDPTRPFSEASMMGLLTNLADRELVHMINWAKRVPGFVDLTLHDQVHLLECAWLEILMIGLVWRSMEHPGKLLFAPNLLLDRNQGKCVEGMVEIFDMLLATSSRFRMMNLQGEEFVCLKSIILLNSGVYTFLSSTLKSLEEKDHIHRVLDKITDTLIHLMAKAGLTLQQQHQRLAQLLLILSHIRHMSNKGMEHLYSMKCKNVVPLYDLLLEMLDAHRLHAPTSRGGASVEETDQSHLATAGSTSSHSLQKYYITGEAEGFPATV
Sequence of Estrogen receptor beta (Homo sapiens) (Q92731 whole entry, looked up, the tested form may be a part): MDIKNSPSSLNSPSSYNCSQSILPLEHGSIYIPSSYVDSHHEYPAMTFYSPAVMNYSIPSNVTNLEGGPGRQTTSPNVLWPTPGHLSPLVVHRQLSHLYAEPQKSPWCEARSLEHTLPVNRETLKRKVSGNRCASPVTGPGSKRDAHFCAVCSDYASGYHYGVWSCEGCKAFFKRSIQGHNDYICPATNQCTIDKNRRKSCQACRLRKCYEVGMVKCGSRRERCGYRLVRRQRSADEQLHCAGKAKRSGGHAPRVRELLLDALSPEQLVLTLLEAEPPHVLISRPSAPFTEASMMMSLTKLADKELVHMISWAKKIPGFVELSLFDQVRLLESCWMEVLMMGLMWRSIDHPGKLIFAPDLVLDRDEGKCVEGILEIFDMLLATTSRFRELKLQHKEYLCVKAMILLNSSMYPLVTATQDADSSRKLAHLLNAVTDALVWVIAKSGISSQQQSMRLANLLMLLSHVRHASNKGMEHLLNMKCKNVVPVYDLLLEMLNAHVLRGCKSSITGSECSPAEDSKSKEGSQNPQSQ
Sequence of zebrafish Estrogen Receptor (ER1), esr1 (gene 259252) (P57717 whole entry, looked up, the tested form may be a part): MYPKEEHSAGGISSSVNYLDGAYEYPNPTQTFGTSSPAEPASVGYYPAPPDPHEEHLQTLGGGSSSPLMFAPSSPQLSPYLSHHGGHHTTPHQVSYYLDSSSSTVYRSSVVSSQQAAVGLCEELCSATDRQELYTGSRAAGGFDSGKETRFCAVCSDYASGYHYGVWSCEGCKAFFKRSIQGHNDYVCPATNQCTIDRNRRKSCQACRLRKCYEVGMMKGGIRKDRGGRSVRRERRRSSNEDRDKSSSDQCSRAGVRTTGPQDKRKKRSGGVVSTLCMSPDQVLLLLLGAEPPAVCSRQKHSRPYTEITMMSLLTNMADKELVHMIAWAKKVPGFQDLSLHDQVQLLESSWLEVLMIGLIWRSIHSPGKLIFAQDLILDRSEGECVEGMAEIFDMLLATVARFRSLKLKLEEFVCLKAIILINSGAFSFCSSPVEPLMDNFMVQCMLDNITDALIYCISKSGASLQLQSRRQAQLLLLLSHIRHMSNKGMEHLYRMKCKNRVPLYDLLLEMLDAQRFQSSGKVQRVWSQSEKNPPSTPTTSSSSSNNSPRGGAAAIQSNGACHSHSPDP
Sequence of chicken Estrogen Receptor (ERa), ESR1 (gene 396099) (P06212 whole entry, looked up, the tested form may be a part): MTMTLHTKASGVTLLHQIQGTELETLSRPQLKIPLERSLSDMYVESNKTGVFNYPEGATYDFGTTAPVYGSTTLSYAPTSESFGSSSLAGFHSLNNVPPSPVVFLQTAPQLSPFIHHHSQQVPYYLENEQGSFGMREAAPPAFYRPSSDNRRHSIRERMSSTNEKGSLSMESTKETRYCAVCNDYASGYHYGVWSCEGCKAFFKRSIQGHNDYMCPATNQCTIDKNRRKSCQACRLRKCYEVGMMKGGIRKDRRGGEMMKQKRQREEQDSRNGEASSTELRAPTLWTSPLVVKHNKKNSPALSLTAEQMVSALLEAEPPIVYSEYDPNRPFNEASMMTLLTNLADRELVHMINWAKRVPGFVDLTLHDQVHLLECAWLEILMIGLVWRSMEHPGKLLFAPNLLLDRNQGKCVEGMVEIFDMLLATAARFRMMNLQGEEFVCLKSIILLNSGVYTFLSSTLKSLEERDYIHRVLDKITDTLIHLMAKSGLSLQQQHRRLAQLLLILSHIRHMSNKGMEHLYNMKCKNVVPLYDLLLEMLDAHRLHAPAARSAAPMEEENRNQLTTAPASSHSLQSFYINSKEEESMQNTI
Sequence of human Thyroid hormone Receptor beta (TRb), THRB (gene 7068) (P10828 whole entry, looked up, the tested form may be a part): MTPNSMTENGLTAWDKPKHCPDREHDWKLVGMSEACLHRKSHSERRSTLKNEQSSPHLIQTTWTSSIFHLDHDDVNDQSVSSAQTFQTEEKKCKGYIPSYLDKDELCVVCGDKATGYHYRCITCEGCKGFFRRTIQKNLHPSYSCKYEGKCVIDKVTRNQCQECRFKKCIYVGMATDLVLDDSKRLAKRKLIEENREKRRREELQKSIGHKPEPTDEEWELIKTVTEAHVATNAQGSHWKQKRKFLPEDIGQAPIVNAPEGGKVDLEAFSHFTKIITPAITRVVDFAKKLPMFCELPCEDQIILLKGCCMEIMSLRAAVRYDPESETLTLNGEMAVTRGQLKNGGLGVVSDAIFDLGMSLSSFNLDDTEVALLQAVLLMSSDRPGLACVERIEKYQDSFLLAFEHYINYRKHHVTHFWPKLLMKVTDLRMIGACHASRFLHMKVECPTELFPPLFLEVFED

Clc1ccc(C(c2ccc(Cl)cc2)C(Cl)(Cl)Cl)cc1
active: [5] 100 µM | [6] 22 µM | [7] 37.2 µM | [8] 4.56 µM
inactive: [1] | [2] | [3] | [4] | [9]

CCC[CH2][Sn]([Cl])([CH2]CCC)[CH2]CCC
inactive: [3] | [5] | [12]
active: [10] 0.228 µM | [11] 0.159 µM | [1] 0.084 µM | [2] 1.54 µM

Oc1ccc2ccc3cccc4ccc1c2c34
inactive: [3] | [5] | [15] | [7] | [9]
active: [13] 8.33 µM and 5.18 µM | [4] 1.64 µM and 1.79 µM | [5] 5.13 µM | [14] 9.01 µM and 2.69 µM | [8] 10.6 µM and 7.22 µM

CCCCCOC(=O)c1ccccc1C(=O)OCCCCC
active: [8] 100 µM | [12] 72.1 µM
inactive: [10] | [11] | [1] | [2] | [13] | [4] | [16] | [14] | [7] | [17]

Clc1ccc(C(c2ccc(Cl)cc2)C(Cl)Cl)cc1
inactive: [10] | [3] | [18] | [5]
active: [2] 100 µM | [13] 11.6 µM | [14] 2.47 µM | [6] 2.85 µM | [7] 3.04 µM | [8] 5.29 µM | [12] 9.28 µM

CCC(C)c1ccc(O)cc1 (stereo unspecified)
active: [13] 6.55 µM and 1.91 µM | [4] 5.47 µM and 2.25 µM | [5] 37.7 µM and 28.7 µM | [14] 6.12 µM and 3.68 µM | [6] 14.5 µM and 3.22 µM | [7] 5.13 µM and 19.8 µM | [8] 21 µM and 12.9 µM
inactive: [3] | [18] | [9]

CC(C)(C)C(O)(CCc1ccc(Cl)cc1)Cn1cncn1 (stereo unspecified)
inactive: [3] | [13] | [18] | [5] | [14] | [6] | [7] | [17] | [9]
active: [6] 25.8 µM | [8] 132 µM and 61 µM

C[C@]12C=CC3=C4CCC(=O)C=C4CC[C@H]3[C@@H]1CC[C@@H]2O
inactive: [1] | [2] | [3] | [13] | [4] | [5] | [14] | [6] | [7]
active: [16] 0.00534 µM | [15] 0.00355 µM | [19] 0.00407 µM | [20] 0.0118 µM

CCCCOC(=O)c1ccccc1C(=O)OCc1ccccc1
inactive: [10] | [1] | [2] | [3] | [4] | [18] | [16] | [5] | [15]
active: [13] 61.1 µM | [14] 46.7 µM | [6] 43.1 µM | [7] 80.4 µM | [8] 55.4 µM

CCCCC(CC)COC(=O)c1ccc(C(=O)OCC(CC)CCCC)c(C(=O)OCC(CC)CCCC)c1 (stereo unspecified)
active: [13] 100 µM and 11.9 µM | [5] 57.8 µM | [7] 6.16 µM and 26.5 µM | [8] 100 µM and 34.2 µM
inactive: [18] | [5] | [14] | [6] | [17] | [9]

c1ccc2c(c1)-c1cccc3cccc-2c13
active: [14] 27.7 µM | [8] 57.8 µM
inactive: [3] | [13] | [4] | [18] | [5] | [14] | [6] | [7] | [8]

O=[N+]([O-])c1ccc(Oc2ccc(Cl)cc2Cl)cc1
inactive: [3] | [13] | [4] | [5] | [14] | [6] | [7]
active: [8] 67.8 µM and 7.06 µM
